# From PubChem BioAssay (EPA / NIEHS)
# Inconclusive results are not listed. The source made the active and inactive calls. Rule for the calls: active = hit-call score of the fitted dose curve at least 0.9, where 1 is the maximum; inconclusive = response in the unintended direction; inactive = score below 0.9.
# Assays:
# [1] = TOX21_p53_BLA_p2_viability: Viability Assessment in the Tox21 HCT-116 p53 Agonism Beta-lactamase Assay, Phase 2 (AID 2283591);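 note: compound exposure lasted 16 h at 37 °C; actives lower the ATP signal meaning cytotoxicity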
# Procedure, shortened: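 HCT-116 p53-bla cells (4000/well) rested 5 h at 37C, then received compounds in DMSO (217-fold dilution) for 16 h at 37C, 5% CO2. After the CCF4 read, CellTiter-Glo was added; ATP luminescence was read after 30 min at room temperature.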
# [2] = target: Cellular tumor antigen p53 (Homo sapiens) (UniProt P04637); experiment: TOX21_p53_BLA_p2_ratio: Tox21 HCT-116 p53 Agonism Beta-lactamase Assay, Ratio, Phase 2 (AID 2283592)
# Sequence of Cellular tumor antigen p53 (Homo sapiens) (P04637 whole entry, looked up): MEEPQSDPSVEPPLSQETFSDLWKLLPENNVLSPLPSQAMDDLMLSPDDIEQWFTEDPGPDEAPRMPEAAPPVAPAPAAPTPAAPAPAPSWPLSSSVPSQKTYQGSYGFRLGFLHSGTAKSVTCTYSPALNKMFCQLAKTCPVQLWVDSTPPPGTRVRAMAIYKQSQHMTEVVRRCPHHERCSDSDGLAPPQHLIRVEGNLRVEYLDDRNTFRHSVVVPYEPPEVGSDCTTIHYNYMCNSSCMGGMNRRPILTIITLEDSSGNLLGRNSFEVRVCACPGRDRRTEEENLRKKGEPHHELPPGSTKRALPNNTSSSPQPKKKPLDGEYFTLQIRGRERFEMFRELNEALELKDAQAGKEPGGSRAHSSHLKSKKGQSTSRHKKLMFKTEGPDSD
# Procedure, shortened: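 HCT116 cells carrying a p53-responsive beta-lactamase reporter were plated, incubated 5 h at 37C, then dosed with compounds in DMSO (217-fold dilution) for 16 h. CCF4-AM substrate was added for 2 h at room temperature; the 460/530 nm emission ratio gave gain-of-signal activity relative to DMSO.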
# [3] = TOX21_p53_BLA_p3_viability: Viability Assessment in the Tox21 HCT-116 p53 Agonism Beta-lactamase Assay, Phase 3 (AID 2283593);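 note: cells exposed to compound for 16 h before reading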
# Procedure, shortened: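 HCT-116 cells (4000/well) rested 5 h at 37C, then got DMSO compounds by pin tool (217-fold dilution) for 16 h at 37C, 5% CO2. After the bla read, CellTiter-Glo was added and luminescence read at 30 min, room temperature.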
# [4] = target: Cellular tumor antigen p53 (Homo sapiens) (UniProt P04637); experiment: TOX21_p53_BLA_p3_ratio: Tox21 HCT-116 p53 Agonism Beta-lactamase Assay, Ratio, Phase 3 (AID 2283596)
# Procedure, shortened: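 HCT116 p53-bla cells (4000/well) given compound in DMSO (217-fold dilution) after 5 h, incubated 16 h at 37C. CCF4-AM substrate 2 h at room temperature; 460/530 nm emission ratio, gain fitted against DMSO.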
# [5] = TOX21_p53_BLA_p4_viability: Viability Assessment in the Tox21 HCT-116 p53 Agonism Beta-lactamase Assay, Phase 4 (AID 2283597);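 note: hits lower the luminescence signal meaning cytotoxicity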
# Procedure, shortened: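 HCT116 p53-bla cells (4000/well) rested 5 h at 37C, then received compounds in DMSO (217-fold dilution) for 16 h at 37C, 5% CO2. CellTiter-Glo was added after the CCF4-AM read, and luminescence was read after 30 min at room temperature.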
# [6] = target: Cellular tumor antigen p53 (Homo sapiens) (UniProt P04637); experiment: TOX21_p53_BLA_p5_ratio: Tox21 HCT-116 p53 Agonism Beta-lactamase Assay, Ratio, Phase 5 (AID 2283599)
# Procedure, shortened: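 HCT-116 cells carrying a p53-inducible beta-lactamase reporter were seeded at 4000 cells/well and dosed after 5 h with compound in DMSO (217-fold dilution). After 16 h at 37C, CCF4-AM substrate was added for 2 h, and the 460/530 nm emission ratio was scored as gain-of-signal versus DMSO.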
# [7] = target: Cellular tumor antigen p53 (Homo sapiens) (UniProt P04637); experiment: TOX21_p53_BLA_p4_ratio: Tox21 HCT-116 p53 Agonism Beta-lactamase Assay, Ratio, Phase 4 (AID 2283601)
# Procedure, shortened: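 HCT116 cells carrying an inducible beta-lactamase reporter were plated at 4000 cells/well, rested 5 h, then exposed to compounds in DMSO (217-fold dilution) for 16 h at 37C. CCF4-AM substrate was loaded 2 h at room temperature; 460/530 nm emission ratio scored gain-of-signal versus DMSO.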
# [8] = TOX21_p53_BLA_p5_viability: Viability Assessment in the Tox21 HCT-116 p53 Agonism Beta-lactamase Assay, Phase 5 (AID 2283600)
# Procedure, shortened: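 Cells were plated at 4000/well, rested 5 h at 37C, then given compounds in DMSO (217-fold dilution) for 16 h at 37C, 5% CO2. Following the CCF4-AM beta-lactamase read, CellTiter-Glo was added and luminescence was read after 30 min at room temperature.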
# [9] = target: Thyroid hormone receptor alpha (Rattus norvegicus) + Thyroid hormone receptor beta (Rattus norvegicus) (UniProt P18113+P63059); experiment: TOX21_TR_LUC_GH3_Antagonist_Followup: Tox21 GH3 Thyroid Hormone Receptor Antagonism Luciferase Follow-Up Assay (AID 2283942)
# Procedure, shortened: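 Rat pituitary GH3 cells with a TRα/TRβ-driven luciferase reporter, 5 h attachment, then 15 concentrations (92 uM to 5nM final) plus 1.0 nM T3 agonist, 24 h at 37C/5% CO2. ONE-Glo luminescence; signal change fitted against DMSO baseline.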
# THRA (gene 7067) = THRA (gene 7067) (UniProt P10827); experiment: TOX21_TRA_COA_Antagonist_Followup_ratio: Tox21 Thyroid Hormone Receptor alpha Antagonism through Coactivator Recruitment Follow-Up Assay, Ratio (AID 2283953)
# Sequence of THRA (gene 7067) (P10827 whole entry, looked up, the tested form may be a part): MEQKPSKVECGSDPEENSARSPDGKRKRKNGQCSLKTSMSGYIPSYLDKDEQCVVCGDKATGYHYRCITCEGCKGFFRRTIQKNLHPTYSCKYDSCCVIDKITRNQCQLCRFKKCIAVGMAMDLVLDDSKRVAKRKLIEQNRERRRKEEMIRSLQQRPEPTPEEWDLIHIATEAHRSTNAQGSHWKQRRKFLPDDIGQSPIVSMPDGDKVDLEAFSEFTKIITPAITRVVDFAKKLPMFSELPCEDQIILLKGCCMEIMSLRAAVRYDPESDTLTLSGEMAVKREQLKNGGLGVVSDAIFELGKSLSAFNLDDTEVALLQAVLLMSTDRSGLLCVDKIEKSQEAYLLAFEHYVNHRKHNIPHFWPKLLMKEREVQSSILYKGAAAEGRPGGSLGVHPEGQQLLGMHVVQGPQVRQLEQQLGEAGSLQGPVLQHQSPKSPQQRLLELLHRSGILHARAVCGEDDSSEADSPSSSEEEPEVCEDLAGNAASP
# Procedure, shortened: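 520:495 nm emission ratio (excitation 340 nm) reports fluorescein-SRC-2 peptide recruitment to GST-TRα LBD by TR-FRET with Tb anti-GST antibody. Values were normalized to DMSO (0%) and T3 control wells (100%); loss of signal indicated antagonism.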
# THRB (gene 7068) [10] = target: THRB (gene 7068) (UniProt P10828); experiment: TOX21_TRB_BLA_Antagonist_Followup_ratio: Tox21 Thyroid Hormone Receptor beta Antagonism Beta-lactamase (BLA) Follow-Up Assay, Ratio (AID 2283958)
# Sequence of THRB (gene 7068) (P10828 whole entry, looked up, the tested form may be a part): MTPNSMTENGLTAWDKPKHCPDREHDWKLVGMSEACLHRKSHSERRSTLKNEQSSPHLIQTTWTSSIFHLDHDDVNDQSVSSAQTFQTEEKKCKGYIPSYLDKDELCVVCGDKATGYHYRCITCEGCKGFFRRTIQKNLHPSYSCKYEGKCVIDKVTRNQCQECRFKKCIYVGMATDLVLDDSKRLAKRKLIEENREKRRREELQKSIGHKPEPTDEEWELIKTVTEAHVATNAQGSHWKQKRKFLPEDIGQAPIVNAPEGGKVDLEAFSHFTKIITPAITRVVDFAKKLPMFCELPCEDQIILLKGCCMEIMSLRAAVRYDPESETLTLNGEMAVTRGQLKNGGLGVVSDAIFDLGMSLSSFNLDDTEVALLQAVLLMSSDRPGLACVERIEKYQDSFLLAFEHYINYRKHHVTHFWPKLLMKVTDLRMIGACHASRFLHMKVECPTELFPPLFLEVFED
# Procedure, shortened: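 HEK293T TRb-bla (GAL4 DBD + hTRβ LBD), 2% cs-FBS phenol red-free DMEM, 5 h attach; cpds 11-pt triplicate, 18 h 37C; CCF4-AM 2 h RT; 460/530 ratio vs DMSO; CellTiter-Glo viability same wells.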
# [11] = TOX21_TRB_BLA_Antagonist_Followup_viability: Viability Assessment in the Tox21 Thyroid Hormone Receptor beta Antagonism Beta-lactamase (BLA) Follow-Up Assay (AID 2283961)
# Procedure, shortened: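 HEK293T cells stably expressing GAL4-DBD/human TRβ-LBD with UAS-bla reporter, 3,000 cells/well in phenol red-free DMEM, 2% charcoal-stripped FBS. Compounds at 11 concentrations in triplicate, 18 h at 37C/5% CO2; viability by CellTiter-Glo luminescence after 30 min at room temperature.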
# THRB (gene 7068) [12] = target: THRB (gene 7068) (UniProt P10828); experiment: TOX21_TRB_COA_Antagonist_Followup_ratio: Tox21 Thyroid Hormone Receptor beta Antagonism through Coactivator Recruitment Follow-Up Assay, Ratio (AID 2283967)
# Procedure, shortened: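 Cell-free TR-FRET coactivator recruitment with GST-tagged TRβ LBD (5.0 nM) and fluorescein-labeled SRC-2 peptide (200 nM) detected by terbium anti-GST antibody (2 nM). The 520:495 nm emission ratio was normalized to DMSO (0%) and T3 (100%).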
# [13] = target: Retinoic acid receptor RXR-alpha (Homo sapiens) (UniProt P19793); experiment: TOX21_TR_RXR_BLA_Antagonist_Followup_ratio: Tox21 Thyroid Hormone Receptor beta Retinoid X Receptor alpha (RXRa) Antagonism Beta-lactamase (BLA) Follow-Up Assay, Ratio (AID 2283972)
# Sequence of Retinoic acid receptor RXR-alpha (Homo sapiens) (P19793 whole entry, looked up): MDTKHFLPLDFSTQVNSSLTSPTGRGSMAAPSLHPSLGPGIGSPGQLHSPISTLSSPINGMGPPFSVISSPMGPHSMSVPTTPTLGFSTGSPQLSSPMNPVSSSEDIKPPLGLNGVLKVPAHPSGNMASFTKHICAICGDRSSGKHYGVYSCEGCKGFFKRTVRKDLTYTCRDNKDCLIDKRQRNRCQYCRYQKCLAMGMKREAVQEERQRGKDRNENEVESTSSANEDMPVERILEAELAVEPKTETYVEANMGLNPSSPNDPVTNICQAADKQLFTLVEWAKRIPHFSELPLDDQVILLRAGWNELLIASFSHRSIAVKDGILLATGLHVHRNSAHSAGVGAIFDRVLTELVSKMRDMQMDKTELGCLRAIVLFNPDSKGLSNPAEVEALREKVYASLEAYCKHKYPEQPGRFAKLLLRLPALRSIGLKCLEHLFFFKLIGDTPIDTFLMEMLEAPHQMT
# Procedure, shortened: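 RXRa-UAS-bla HEK293T cells in phenol red-free DMEM with 2% charcoal-stripped FBS; compounds at 11 concentrations in triplicate, 16 h at 37C. LiveBLAzer FRET-B/CCF4-AM substrate 2 h at room temperature; read as 460:530 nm ratio versus DMSO.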
smiles,measurement,setting,value
C[N+]1(C)CCCC(OC(=O)C(O)(c2ccccc2)c2ccccc2)C1 (stereo unspecified),outcome,[1],inactive
same,outcome,[2],inactive
same,outcome,[3],inactive
same,outcome,[4],inactive
same,outcome,[5],inactive
same,outcome,[6],inactive
same,outcome,[7],inactive
NC(N)=NCc1cccc(I)c1,outcome,[1],inactive
same,outcome,[2],inactive
same,outcome,[3],inactive
same,outcome,[4],inactive
same,outcome,[5],inactive
same,outcome,[6],inactive
same,outcome,[8],inactive
same,outcome,[7],inactive
same,outcome,[9],inactive
same,outcome,THRA (gene 7067),inactive
same,outcome,THRB (gene 7068) [10],inactive
same,outcome,[11],inactive
same,outcome,THRB (gene 7068) [12],inactive
same,outcome,[13],inactive
O=C(O)C(=O)Nc1cccc(-c2nn[nH]n2)c1,outcome,[1],inactive
same,outcome,[2],inactive
same,outcome,[3],inactive
same,outcome,[4],inactive
same,outcome,[5],inactive
same,outcome,[6],inactive
same,outcome,[7],inactive
Cc1ccc2c(Br)cc(Br)c(O)c2n1,outcome,[1],inactive
same,AC50,[2],40.4 µM (active)
same,outcome,[3],inactive
same,outcome,[4],inactive
same,AC50,[5],16.8 µM (active)
same,outcome,[6],inactive
same,AC50,[7],43 µM (active)
CC(CN1CC(=O)NC(=O)C1)N1CC(=O)NC(=O)C1 (stereo unspecified),outcome,[1],inactive
same,AC50,[2],8.6 µM (active)
same,outcome,[3],inactive
same,outcome,[4],inactive
same,outcome,[5],inactive
same,AC50,[6],8.51 µM (active)
same,AC50,[7],8.89 µM (active)
C1COC(NC(C2CC2)C2CC2)=N1,outcome,[1],inactive
same,outcome,[2],inactive
same,outcome,[3],inactive
same,outcome,[4],inactive
same,outcome,[5],inactive
same,outcome,[6],inactive
same,AC50,[7],39.6 µM (active)
CC(=O)Nc1ccc(C)cc1,outcome,[1],inactive
same,outcome,[2],inactive
same,outcome,[3],inactive
same,outcome,[4],inactive
same,outcome,[5],inactive
same,outcome,[6],inactive
same,outcome,[7],inactive
CCCCCCCCCCCCCC(=O)OCC(COP(=O)([O-])OCC[N+](C)(C)C)OC(=O)CCCCCCCCCCCCC (stereo unspecified),outcome,[1],inactive
same,outcome,[2],inactive
same,AC50,[3],42.8 µM (active)
same,outcome,[4],inactive
same,outcome,[5],inactive
same,outcome,[6],inactive
same,outcome,[7],inactive
CC[C@H]1OC(=O)[C@H](C)[C@@H](O[C@H]2C[C@@](C)(OC)[C@@H](O)[C@H](C)O2)[C@H](C)[C@@H](O[C@@H]2O[C@H](C)C[C@H](N(C)C)[C@H]2O)[C@](C)(OC)C[C@@H](C)C(=O)[C@H](C)[C@@H](O)[C@]1(C)O,outcome,[1],inactive
same,outcome,[2],inactive
same,outcome,[3],inactive
same,outcome,[4],inactive
same,outcome,[5],inactive
same,outcome,[6],inactive
same,outcome,[7],inactive
CCCC1C(CC)=CC(CC)=CN1c1ccccc1 (stereo unspecified),outcome,[1],inactive
same,outcome,[2],inactive
same,outcome,[3],inactive
same,outcome,[4],inactive
same,outcome,[5],inactive
same,outcome,[6],inactive
same,outcome,[7],inactive
Nc1ccncc1N,outcome,[1],inactive
same,outcome,[2],inactive
same,outcome,[3],inactive
same,outcome,[4],inactive
same,outcome,[5],inactive
same,outcome,[6],inactive
same,outcome,[7],inactive
CC[C@H](NC(C)C)[C@H](O)c1ccc(O)c2[nH]c(=O)ccc12,outcome,[1],inactive
same,outcome,[2],inactive
same,outcome,[3],inactive
same,outcome,[4],inactive
same,outcome,[5],inactive
same,outcome,[6],inactive
same,outcome,[7],inactive
